Laboratory results published in PubChem BioAssay (NCI).
This is part of a sample that, as a whole, favours compounds with a hit. Of some 83,000 tested, about 20% had one in any assay.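 Step 1: grow cells in 96-well plates. Step 2: add test compound at a single concentration. Step 3: incubate 48 h. Step 4: record percent growth.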

Assays:
Assay in all cases: NCI-60 one-dose screen, 48 h (100 = growth as untreated, 0 = no growth, -100 = all killed); active means growth percent below 10; inactive means the rest
SK-MEL-2 melanoma = settings: 10 µM
EKVX NSCLC = settings: 10 µM
UO-31 renal = settings: 10 µM
TK-10 renal = settings: 10 µM unless noted
ACHN renal = settings: 10 µM
SR leukemia = settings: 10 µM
OVCAR-8 ovarian = settings: 10 µM
OVCAR-5 ovarian = settings: 10 µM
OVCAR-4 ovarian = settings: 10 µM
SK-OV-3 ovarian = settings: 10 µM
IGROV1 ovarian = settings: 10 µM
OVCAR-3 ovarian = settings: 10 µM
HS 578T breast = settings: 10 µM
NCI/ADR-RES ovarian = settings: 10 µM
SN12C renal = settings: 10 µM
CCRF-CEM leukemia = settings: 10 µM
MOLT-4 leukemia = settings: 10 µM
RPMI-8226 leukemia = settings: 10 µM
CAKI-1 renal = settings: 10 µM
A498 renal = settings: 10 µM

Measured: growth

c1ccc(/C(=N\N=C(/c2ccccc2)c2cccs2)c2cccs2)cc1
inactive: SK-MEL-2 melanoma 89.1% | EKVX NSCLC 98% | UO-31 renal 71.2% | TK-10 renal 104% | ACHN renal 89.8% | SR leukemia 87.3% | OVCAR-8 ovarian 95% | OVCAR-5 ovarian 98.5% | OVCAR-4 ovarian 97.1% | SK-OV-3 ovarian 105% | IGROV1 ovarian 105% | OVCAR-3 ovarian 99.7% | HS 578T breast 105% | NCI/ADR-RES ovarian 102%

CCCCC(CC)COC(C)=O (stereo not drawn)
inactive: SK-MEL-2 melanoma 106% | EKVX NSCLC 101% | SN12C renal 101% | TK-10 renal 102% | ACHN renal 106% | CCRF-CEM leukemia 108% | MOLT-4 leukemia 105% | SR leukemia 103% | RPMI-8226 leukemia 110% | OVCAR-8 ovarian 102% | OVCAR-5 ovarian 103% | OVCAR-4 ovarian 100% | SK-OV-3 ovarian 101% | IGROV1 ovarian 112% | OVCAR-3 ovarian 105% | HS 578T breast 106% | NCI/ADR-RES ovarian 99.2%

CCCCCCCCCCC(C)Br (stereo not drawn)
inactive: SK-MEL-2 melanoma 104% | SN12C renal 103% | UO-31 renal 91.9% | TK-10 renal 107% | ACHN renal 102% | CAKI-1 renal 98.6% | A498 renal 108% | CCRF-CEM leukemia 95.3% | MOLT-4 leukemia 95.3% | SR leukemia 93.8% | RPMI-8226 leukemia 101% | OVCAR-8 ovarian 108% | OVCAR-5 ovarian 104% | OVCAR-4 ovarian 109% | SK-OV-3 ovarian 98.3% | IGROV1 ovarian 106% | OVCAR-3 ovarian 108% | HS 578T breast 116% | NCI/ADR-RES ovarian 105%

C#CC(C)(O)c1ccc(Cl)cc1 (stereo not drawn)
inactive: SK-MEL-2 melanoma 106% | EKVX NSCLC 98.6% | SN12C renal 113% | TK-10 renal 106% | CAKI-1 renal 103% | CCRF-CEM leukemia 103% | MOLT-4 leukemia 107% | SR leukemia 96.6% | RPMI-8226 leukemia 101% | OVCAR-8 ovarian 105% | OVCAR-5 ovarian 107% | SK-OV-3 ovarian 90.3% | IGROV1 ovarian 111% | HS 578T breast 106% | NCI/ADR-RES ovarian 92.4%

COc1ccc(C2OC(N)=C(O)C2=O)cc1OC (stereo not drawn)
inactive: SK-MEL-2 melanoma 117% | EKVX NSCLC 94.3% | SN12C renal 96.1% | TK-10 renal 104% | ACHN renal 96.9% | A498 renal 109% | CCRF-CEM leukemia 98.2% | MOLT-4 leukemia 109% | RPMI-8226 leukemia 104% | OVCAR-8 ovarian 105% | OVCAR-5 ovarian 96.7% | OVCAR-4 ovarian 103% | SK-OV-3 ovarian 99.5% | IGROV1 ovarian 106% | OVCAR-3 ovarian 114% | HS 578T breast 70.1% | NCI/ADR-RES ovarian 103%

O=C(O)CCCC(=O)O
inactive: SK-MEL-2 melanoma 106% | SN12C renal 102% | UO-31 renal 87% | TK-10 renal 120% | ACHN renal 103% | CAKI-1 renal 105% | A498 renal 109% | CCRF-CEM leukemia 101% | MOLT-4 leukemia 103% | SR leukemia 94.7% | OVCAR-8 ovarian 99.4% | OVCAR-5 ovarian 104% | OVCAR-4 ovarian 84.3% | SK-OV-3 ovarian 104% | IGROV1 ovarian 104% | OVCAR-3 ovarian 102% | HS 578T breast 110% | NCI/ADR-RES ovarian 103%

CCCCOC(=O)c1ccc(C(C)C)cc1
inactive: SK-MEL-2 melanoma 99.7% | EKVX NSCLC 91.7% | SN12C renal 102% | CAKI-1 renal 96.7% | A498 renal 87% | CCRF-CEM leukemia 112% | MOLT-4 leukemia 83.3% | SR leukemia 102% | RPMI-8226 leukemia 110% | OVCAR-8 ovarian 106% | OVCAR-5 ovarian 102% | IGROV1 ovarian 100% | OVCAR-3 ovarian 106% | HS 578T breast 108% | NCI/ADR-RES ovarian 97.3%

Cc1ccc(C(=O)NC2c3ccccc3Oc3ccccc32)cc1
inactive: SK-MEL-2 melanoma 66.4% | EKVX NSCLC 64.6% | UO-31 renal 34.4% | TK-10 renal 54.4% | ACHN renal 40% | CAKI-1 renal 64.9% | A498 renal 43.5% | CCRF-CEM leukemia 56.7% | MOLT-4 leukemia 45.5% | SR leukemia 26.6% | RPMI-8226 leukemia 78.9% | OVCAR-8 ovarian 48.6% | OVCAR-5 ovarian 80.6% | OVCAR-4 ovarian 64.7% | SK-OV-3 ovarian 48.3% | IGROV1 ovarian 50.8% | OVCAR-3 ovarian 31.6% | HS 578T breast 46.5% | NCI/ADR-RES ovarian 55%

Cc1ccc(C(=O)c2ccccc2)c(C)c1
inactive: SK-MEL-2 melanoma 108% | EKVX NSCLC 105% | SN12C renal 99.2% | TK-10 renal 109% | ACHN renal 103% | A498 renal 104% | MOLT-4 leukemia 116% | SR leukemia 127% | RPMI-8226 leukemia 98% | OVCAR-8 ovarian 109% | OVCAR-5 ovarian 95.3% | OVCAR-4 ovarian 103% | SK-OV-3 ovarian 99.2% | IGROV1 ovarian 101% | OVCAR-3 ovarian 112% | HS 578T breast 113% | NCI/ADR-RES ovarian 99.7%

CC1(C)S(=O)(=O)OCCOS1(=O)=O
inactive: SK-MEL-2 melanoma 115% | EKVX NSCLC 94.8% | SN12C renal 101% | TK-10 renal 93.2% | ACHN renal 106% | A498 renal 101% | CCRF-CEM leukemia 78.8% | MOLT-4 leukemia 102% | RPMI-8226 leukemia 104% | OVCAR-8 ovarian 99.2% | OVCAR-5 ovarian 110% | OVCAR-4 ovarian 102% | SK-OV-3 ovarian 111% | IGROV1 ovarian 108% | OVCAR-3 ovarian 110% | HS 578T breast 106% | NCI/ADR-RES ovarian 103%
